# Pf growth 48h = P. falciparum growth inhibition at 48 hours (one generation). 310,000 compounds, 5.9% hits. P. falciparum luciferase growth in erythrocytes, 48 h. Potency, µM (titrated, usually from 28.7 µM), without a hit: at the highest dose activity change, negative = inhibition, usual class: inhibitors; further: potency means the concentration at half of the fitted maximal effect; on the % scale 0 is the no-effect control and ±100 the full control effect
#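 Here the parasites carry a stable luciferase gene and grow inside erythrocytes in Albumax-based RPMI medium with compound for one erythrocytic cycle. Activity is scored as loss of luminescent signal.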
# Shiga toxin inh = Shiga toxin inhibition; 290,000 compounds, 9.2% hits; inhibition, % at 38.7 µM; Vero cells, Shiga toxin protein synthesis inhibition reporter; in the data active means inhibition mostly above about 28%, no sharp cut-off; inactive means mostly below about 43%; further: 0% is about no effect
# CHX counter = counter-screen hit for Shiga toxin inhibitors, cycloheximide | 300,000 compounds, 12% hits | AID 2314 | cell reporter, cycloheximide protein synthesis inhibition counterscreen | max response, %; in the data active means max response mostly above about 13%, no sharp cut-off; inactive means mostly below about 14%; further: read at 38.3 µM for the half of the compounds with a filed dose; 0% is about no effect
# Pf growth 96h = P. falciparum growth inhibition at 96 hours; P. falciparum luciferase reporter growth, 96 h; 320,000 compounds, 6.9% hits; Potency, µM (series often up to 28.7 µM), for inactives: at the highest dose activity change, negative = inhibition, actives largely listed as inhibitors; further: potency means the concentration at half of the fitted maximal effect; on the % scale 0 is the no-effect control and ±100 the full control effect
#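 Plates of compound plus infected erythrocytes (2% hematocrit, 0.05% parasitemia final) incubate 96 hours, 37 C, 5% CO2. Detection reagent added; reduced luminescence from the parasites' luciferase reporter flags inhibition.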
# LmPK inh = LmPK (Leishmania mexicana) enzyme inhibition; Q27686; purified LmPK, Kinase-Glo ATP luminescence, 1 h; Potency, µM (titrated, usually from 57.5 µM), for inactives: at the highest dose activity change, negative = inhibition, actives largely listed as inhibitors; 290,000 compounds, 0.37% hits; AID 1721; further: potency means the concentration at half of the fitted maximal effect; on the % scale 0 is the no-effect control and ±100 the full control effect
# Target sequence (Q27686 whole entry, looked up): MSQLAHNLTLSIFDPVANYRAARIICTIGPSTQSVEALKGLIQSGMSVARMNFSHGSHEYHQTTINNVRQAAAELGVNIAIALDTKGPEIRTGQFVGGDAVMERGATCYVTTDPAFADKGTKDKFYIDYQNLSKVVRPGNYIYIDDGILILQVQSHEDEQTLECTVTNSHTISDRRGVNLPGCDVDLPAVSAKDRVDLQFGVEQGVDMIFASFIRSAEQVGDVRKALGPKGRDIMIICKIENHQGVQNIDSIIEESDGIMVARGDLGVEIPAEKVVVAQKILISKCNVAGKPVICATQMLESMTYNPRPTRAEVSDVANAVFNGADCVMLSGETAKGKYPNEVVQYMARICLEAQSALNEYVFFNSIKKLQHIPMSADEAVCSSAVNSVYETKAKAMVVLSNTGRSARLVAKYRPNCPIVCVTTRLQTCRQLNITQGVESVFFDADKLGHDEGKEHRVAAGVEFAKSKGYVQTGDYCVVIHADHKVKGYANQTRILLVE
#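 Kinase-Glo luminescence read after 1 h RT reaction of 0.1 nM LmPK with 0.5 mM PEP and 0.1 mM ADP. Activity scaled between uninhibited and enzyme-free controls.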
# An asterisk follows results filed as active; ? = inconclusive; . = no result given. In the library only some 22% were active in any assay of this set; here they are far more common. Unless noted, the call rests on the fitted dose curve; in most records, active means well fitted inhibition curve with a large enough effect; inconclusive means small, poorly fitted or top-dose-only effect, or another doubt; inactive means no such curve, though single readings can be large or run the other way.
SMILES,Pf growth 48h,Shiga toxin inh,CHX counter,Pf growth 96h,LmPK inh
Cc1cc(C(=O)COC(=O)CC2Sc3ccccc3NC2=O)c(C)n1-c1cccc(C(F)(F)F)c1 (stereo not given),?,23,11,-4%,3%
CCOC(=O)Cc1nnc(NC(=O)CCc2ccccc2)s1,4%,-4,-2,38%,-3%
CCC(CC)C(=O)OCC(=O)Nc1cc(OC)c([N+](=O)[O-])cc1C,-10%,-3,8,13%,-3%
COc1ccc(C(C(=O)NC2CCCCC2)N(C(=O)Cc2c[nH]c3ccccc23)c2ccc(NC(C)=O)cc2)cc1OC (stereo not given),10µM*,-13,-2,9.3µM*,3%
O=S(=O)(c1ccccc1)N1c2cc(Cl)ccc2Oc2nc3ccccc3nc21,?,94*,65*,?,0%
O=C(Cn1cnc([N+](=O)[O-])n1)c1ccc(O)c(O)c1,?,-11,-2,14%,1%
COCCNC(=O)c1ccc2c3n(nc2c1)-c1ccc(C)cc1CO3,56%,134*,59*,37%,-9%
COCCSc1nnc(NC(=O)C2CC(=O)N(C3CCCC3)C2)s1 (stereo not given),-8%,-21,-2,10%,3%
COc1ccc2nc(C)cc(N/N=C/c3cccc(OC)c3O)c2c1,0.093µM*,14,10,-9%,1%
O=C(CSc1ncn(-c2ccccc2)n1)Nc1ccc2c(c1)OCCO2,8%,14,-3,16%,9%
CC(=O)OCC1O[C@@H](O[C@@H]2C[C@H]3C(C)(C)[C@H](OC(C)=O)CC[C@]3(C)[C@H]3CC[C@]45C[C@]4(CC[C@H]5[C@@H](C)C[C@@H](O)[C@H](O)C(C)(C)O)[C@@]32C)[C@H](O)[C@@H](O)[C@@H]1O (stereo not given in full),12µM*,-7,-12,5.9µM*,0%
O=C(c1ccccc1F)N(Cc1cccs1)C1CCS(=O)(=O)C1 (stereo not given),4%,-14,-4,?,0%
CC1(C)C(c2cccs2)=NC(c2ccccc2)N1O (stereo not given),39%,19,-1,9.3µM*,1%
CC1Cc2ccccc2N1C(=O)COC(=O)c1c2c(nc3ccccc13)CCCCC2 (stereo not given),?,-6,14*,13µM*,1%
Cc1ccc(S(=O)(=O)N2CCC(C(=O)Nc3ncccc3O)CC2)cc1,?,.,.,-4%,.
Cc1ccc(N(CCC#N)C(=O)COC(=O)C2CCN(S(=O)(=O)c3ccc4c(c3)OCCO4)CC2)cc1,-17%,.,.,2%,.
O=S(=O)(NCc1ccc(F)cc1)c1ccccc1Br,12%,.,.,-1%,.
COc1cccc(OCCCCSc2ncccn2)c1,42%,63,26,?,2%
O=C(O)CCS(=O)(=O)c1cc(Br)cc2c1N(C(=O)C1CC1)CC2,?,31,0,?,-10%
CCc1ccc(-c2nc(CS(=O)CC(=O)NCCc3ccccc3)c(C)o2)cc1 (stereo not given),22%,43,21*,?,9%
COc1ccc(OC)c(-c2cc(C(=O)N/N=C(\C)c3cccnc3)c3ccccc3n2)c1,1.5µM*,-8,1,-103%,7%
N#Cc1nc(-c2ccc(OCc3ccc(Cl)cc3)cc2)oc1N1CCOCC1,23%,-14,-7,10µM*,-9%
CSc1ccc(CN(C)CC(=O)Nc2ccc(C)cc2Br)cc1,14%,13,-3,?,-2%
CCOC(=O)c1csc(-c2ccc(OC)c(OC)c2)n1,?,16,30,-39%,-2%
S=C(NCCCN1CCOCC1)NCCCN1CCOCC1,3%,-8,-3,-13%,-1%
SMILES,Pf growth 48h,Shiga toxin inh,CHX counter,Pf growth 96h,LmPK inh
CCCCn1c(N)c(N(CCOC)C(=O)C2CCN(S(=O)(=O)c3ccc(Cl)cc3)CC2)c(=O)[nH]c1=O,75%,-3,-3,?,-4%
O=C(CSc1n[nH]c(=O)n1C1CC1)c1ccc2c(c1)OCCO2,1%,57*,37*,-8%,5%
COc1cccc(C(=O)NNC(=O)c2ccc(NS(=O)(=O)c3cccs3)cc2)c1OC,2.9µM*,.,.,2.1µM*,.
N#C/C(=C\c1ccc(OC(=O)c2ccc(Br)s2)cc1)c1nc2ccccc2[nH]1,31%,38*,22*,?,1%
COc1ccc(OC)c(NC(=O)CN(c2ccc(C)cc2)S(=O)(=O)c2c(C)noc2C)c1,?,1,10,1.9µM*,2%
Cc1cc(Nc2cc(Cl)cc(Cl)c2)nc(N)n1,1.9µM*,20,7,2.3µM*,4%
CCCN(C(=O)c1cccs1)c1nnc(-c2ccncc2)s1,68%,57*,22*,?,-1%
O=S(=O)(NC1CCCCC1)c1ccc(Cl)nc1,4%,-9,1,29%,4%
Cc1cc(C)n(-c2ccc(C(=O)NC3=NCCS3)cc2)n1,98%,92*,41*,68%,2%
CCc1sc(N(C(=O)Cc2ccccc2)c2cccc(F)c2)nc1-c1ccc(C)cc1,?,-2,1,?,2%
Cc1ccc(C)c(N2CCN(S(=O)(=O)c3ccc4c(c3)NC(=O)CO4)CC2)c1,-10%,-6,-11,13µM*,-10%
O=C(Nc1nnc(C(F)(F)F)s1)C1COc2ccccc2O1 (stereo not given),.,44*,34*,-9%,-10%
Cn1nccc1C(=O)NC1CCN(Cc2ccccc2)CC1,-12%,-11,2,24%,-6%
CCn1c(=O)c2ccccc2n(CC(=O)NC2CCCCC2)c1=O,1%,-2,-4,121%,-3%
Cc1ccc(SCCC(=O)N/N=C/c2ccccc2O)cc1,15µM*,2,6,?,2%
CCN(CC)c1ccc(CNc2ccc(Br)cn2)cc1,18%,88*,33*,?,-1%
CCOC(=O)Cc1nnc(NC(=O)CSc2nnc3c(n2)[nH]c2ccccc23)s1,?,-8,-2,?,-3%
Cn1c(=O)c2[nH]c(-c3ccccc3Cl)c(O)c2n(C)c1=O,4.7µM*,-5,3,13µM*,2%
CCOc1ccc(NC(=O)CN(C)C(=O)c2ccccc2-n2cnnn2)cc1OCC,?,.,.,-4%,.
Cc1ncc(CO)c(CNc2ccc(-c3nc4ccccc4[nH]3)cc2)c1O,?,28,16*,-24%,0%
CCN(CC)S(=O)(=O)c1cccc(NC(=O)CSc2nnc(N)s2)c1,10%,21,3,4%,-2%
O=C(Nc1cccc(-c2cn3ccsc3n2)c1)c1ccccc1,90%,43,19,7%,1%
Cc1ccccc1Nc1nc(NCc2ccco2)c2ccccc2n1,?,49,19*,5%,-1%
COc1cc(NC(=O)C2CC(c3c(F)cccc3Cl)=NO2)c(OC)cc1Cl (stereo not given),-29%,.,-3,10µM*,1%
N#C/C(=C\c1ccc(OCc2ccc(Cl)cc2)cc1)C(=O)Nc1cccc(C(=O)O)c1,22%,34*,18*,13%,3%
CCC(C)(C#CCN1CCCCC1)OC(C)=O (stereo not given),?,-15,-2,?,-3%

# Compound activity (PubChem)
